Molecules are shown by their SMILES. The whole screen tested about 200,000 compounds, of which about 720 (0.36%) were called active. Roughly 8% stayed inconclusive and do not appear here. Calls follow the shape of the dose curve; as a rule, active = well fitted activation curve with a large enough effect; inconclusive = small, poorly fitted or top-dose-only effect, or effect the other way, or another doubt; inactive = flat fitted curve, though single readings scatter. This is one part of the list.
Potency is read from the fitted curve at half-maximal effect.

This assay addresses Lysosomal alpha-glucosidase (Homo sapiens) (UniProt P10253). Description: qHTS Assay for Activators of Human alpha-Glucosidase as a Potential Chaperone Treatment of Pompe Disease. Also: nearly all actives have a fitted effect of over 80% in size. The settings on record: purified enzyme, 4-MU-alpha-glucoside fluorescence, 20 min; series mostly up to 76.9 µM. An outline of the steps: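 Compounds titrated up to 77 uM against 4 nM enzyme and 400 uM methylumbelliferyl substrate at room temperature, 20 min, pH 5.0. Basic stop, then 4-methylumbelliferone fluorescence (365/440 nm) normalized to no-enzyme and enzyme controls; Hill-equation AC50.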
(Quantitative high-throughput screening tests each substance at several concentrations.)
For `C=CCNc1oc(/C=C/c2ccccc2)nc1C#N`, the Potency is 35.5 µM (active).
`COCCn1c(=O)[nH]c2cc(C(=O)NCc3cccnc3)ccc2c1=O`: the Potency is 35.5 µM (active).
Next, `COc1cccc(-c2cc(C(F)(F)F)c(C#N)c(=O)[nH]2)c1`: 35.5 µM (active).
Next, `O=C(c1cc2c(s1)-c1ccccc1OC2)N1CCc2ccccc2C1`: 35.5 µM (active); `CCc1cc(=O)oc2c(C)c(O)c(CN3CCCCC3)cc12`: 35.5 µM (active); `CCCc1cc(NCc2ccccn2)n2c(nc3ccccc32)c1C#N`: 35.5 µM (active).
The result for `O=C(O)CCn1cc(C2CC(c3ccccc3)=NN2c2ccccc2)c(-c2ccccc2)n1` (configuration not stated) reads 31.6 µM (active); that for `CCOP(=O)(OCC)c1nc(-c2cccc3ccccc23)oc1NCc1ccc(OC)cc1`, 35.5 µM (active); that for `CCC(=O)Nc1c(C#N)c2nc3ccccc3nc2n1-c1ccccc1C`, 39.8 µM (active).
`Cc1c2c(n3c(nc4ccccc43)c1C#N)N(CCCN(C)C)CC2`: the Potency was 35.5 µM (active).
With `Nc1ccc(-c2nc3ccc(N)cc3[nH]2)cc1`, the Potency was 39.8 µM (active).
For `COc1cccc(C(=O)Nc2cc(-c3cn4cccnc4n3)ccc2C)c1`, the Potency was 35.5 µM (active).
On to `N#C/C(=C(/O)CCCl)c1ccccn1`, for which the Potency was 39.8 µM (active).
The result for `Cc1c(C#N)c(N)nc2c3c(sc12)NC(=O)CC3c1ccccc1` (configuration not stated) reads 5.01 µM (active); that for `Cc1ccc2c(c1)Cc1nc3ccccc3nc1-2`, 35.5 µM (active); that for `Nc1nc(N)c2nc(-c3ccccc3)c(N)nc2n1`, 39.8 µM (active).
Next, `CCN(CC)Cc1c(O)c(Cl)cc2c(C)c(C)c(=O)oc12`: 35.5 µM (active); `CCOc1ccc2nc(N3CCOCC3)nc(C)c2c1`: 39.8 µM (active).
The result for `CCCc1cc(=O)oc2c(CN3CCN(C)CC3)c(O)c(Cl)cc12` reads 35.5 µM (active); that for `COCc1cc(=O)n2c([nH]c3ccccc32)c1C#N`, 35.5 µM (active); that for `Cc1ccc2nc3c(cc(C#N)c(=O)n3-c3nccs3)c(=O)n2c1`, 35.5 µM (active).
Turning to `C=CCNc1nc(N)c(C(=C(C#N)C#N)c2ccccc2)s1`, the Potency is 35.5 µM (active).
Turning to `N#Cc1c(-c2ccccc2F)cc(-c2cccnc2)nc1N`, the Potency is 35.5 µM (active).
Take `CCc1cc(=O)oc2c(CN3CCCC3)c(O)c(Cl)cc12`: the Potency was 39.8 µM (active).
The result for `NC(=O)c1cc2ccc(O)cc2oc1=NCc1ccccc1` reads 35.5 µM (active); that for `N#Cc1c(-c2ccco2)cc(-c2cccnc2)nc1N`, 28.2 µM (active).
The result for `COC(=O)Cc1c(C)c2ccc(OC(=O)c3ccco3)cc2oc1=O` reads 35.5 µM (active); that for `Cc1ccc(N2N=C(c3ccc(F)cc3)CC2c2ccco2)cc1` (configuration not stated), 28.2 µM (active); that for `COC(=O)C1=CN(CCCN2CCCC2=O)C=C(C(=O)OC)C1c1ccccc1C(F)(F)F`, 28.2 µM (active).
Next, `Cc1ccc(-c2cc(-c3ccccc3Cl)c(C#N)c(N)n2)o1`: 28.2 µM (active); `COCCNC(=O)c1c(N)n(-c2ccccc2)c2nc3ccccc3nc12`: 39.8 µM (active).
For `c1ccc2c(N3CCOCC3)nc(N3CCOCC3)nc2c1`, the Potency was 28.2 µM (active).
The result for `O=Cc1cn(-c2ccccc2)nc1-c1cc2cc(O)ccc2oc1=O` reads 35.5 µM (active); that for `CNc1oc(/C=C/c2ccccc2)nc1C#N`, 35.5 µM (active).
Next, `O=[N+]([O-])c1cccc(Nc2c3ccccc3nc3ccccc23)c1`: 28.2 µM (active); `CCCCn1nc(C(=O)Oc2ccc3c(C)cc(=O)oc3c2)c2ccccc2c1=O`: 35.5 µM (active); `CCOC(=O)c1cnc2c(-c3ccc(F)cc3)cnn2c1C(F)(F)F`: 31.6 µM (active).
The result for `CCCn1c(=NC(C)=O)c(C(=O)OCC)cc2c(=O)n3ccccc3nc21` reads 35.5 µM (active); that for `CCCN(CC(=O)Nc1ccc(Cl)cc1Cl)C(=O)/C=C/c1cc(OC)ccc1OC`, 31.6 µM (active); that for `COCCCn1c(=N)c(C(=O)NCC2CCCO2)cc2c(=O)n3cccc(C)c3nc21` (configuration not stated), 35.5 µM (active).
Take `CNC(=O)c1cc2ccc(OC)cc2oc1=O`: the Potency was 28.2 µM (active).
Next, `Cc1cc(-c2nc3cccnc3s2)ccc1NS(=O)(=O)c1ccc2c(c1)OCCO2`: 35.5 µM (active); `CC(NC(=O)CCSc1nc(-c2ccc3c(c2)OCO3)cc(C(F)(F)F)n1)c1ccccc1` (configuration not stated): 35.5 µM (active).
The result for `Nc1ccccc1-c1nnc(-c2ccc(-c3ccccc3)cc2)o1` reads 35.5 µM (active); that for `COc1ccc2cc3cc(C(=O)NCC4CCCO4)oc3nc2c1` (configuration not stated), 35.5 µM (active); that for `CC(=O)Nc1ccc(C2=NN(c3ccccc3)C(c3cccs3)C2)cc1` (configuration not stated), 28.2 µM (active).
Regarding `CSc1nnc(-c2cccn(Cc3ccccc3)c2=O)o1`, the Potency is 35.5 µM (active).
Next, `N#Cc1c(C(F)(F)F)cc(-c2cccc(Cl)c2)[nH]c1=O`: 39.8 µM (active).
For `COC(=O)C1=CN(Cc2cccs2)C=C(C(=O)OC)C1c1cccc(OC)c1OC`, the Potency was 25.1 µM (active).
Next, `Cc1cc(C)c2c(n1)nn1c(NCCN3CCOCC3)cc(C)nc21`: 28.2 µM (active).
The result for `CCC(O)CNc1nc(SC)nc2sc3c(c12)CCN(C)C3` (configuration not stated) reads 28.2 µM (active); that for `Cc1cc(N2CCC(C)CC2)nc2ccc(N3C(=O)CCC3=O)cc12`, 31.6 µM (active); that for `Cc1cc(=O)n2cccc(O)c2n1`, 25.1 µM (active).
Next, `CCCc1cc(=O)oc2c(CN3CCOCC3)c(O)ccc12`: 31.6 µM (active).
`Cc1c(O)c(CN2CCCC2)cc2c3c(c(=O)oc12)CCC3`: the Potency is 39.8 µM (active).
Next, `Cc1cc(=O)oc2cc(NS(=O)(=O)c3ccccc3)ccc12`: 35.5 µM (active); `CCCCN(CC)CCNC(=O)CCC(=O)Nc1ccc2nc(N3CCN(C)CC3)cc(C)c2c1`: 28.2 µM (active); `Cc1ccc2nc3c(cc(C(=O)NCC4CCCO4)c(=N)n3CCCOC(C)C)c(=O)n2c1` (configuration not stated): 31.6 µM (active).
Take `CN(C(=O)NC(=O)C1=C(N2CCOCC2)/C(=C/c2ccccc2)CC1)S(C)(=O)=O`: the Potency was 39.8 µM (active).
Next, `COc1ccccc1C1CC(c2ccco2)=NN1c1ccccc1` (configuration not stated): 31.6 µM (active); `COc1ccc2cc3cc(C(=O)NC(C)C)oc3nc2c1`: 28.2 µM (active).
The result for `Nc1c(C(=O)OCC2CCCO2)c2nc3ccccc3nc2n1C1CCCC1` (configuration not stated) reads 39.8 µM (active).
The result for `CCC(=O)Nc1c(OC(=O)CC)ccc2c(C)cc(=O)oc12` reads 35.5 µM (active); that for `Clc1ccc(-c2nc3ncccn3c2Cl)cc1`, 22.4 µM (active); that for `COC(=O)C1=CN(Cc2cccs2)C=C(C(=O)OC)C1c1ccc(OC)cc1OC`, 35.5 µM (active).
In the case of `CCn1cc(C2C(C(=O)Nc3ccc(Br)cn3)=C(C)NC3=C2C(=O)CCC3)c(C)n1` (configuration not stated), the Potency is 31.6 µM (active).
Next, `Fc1ccc(-n2c(-c3cccs3)nc3nc4ccccc4nc32)cc1`: 3.55 µM (active).
The result for `Cc1cc(=O)n2ccccc2c1C#N` reads 35.5 µM (active); that for `CCCOc1cc(N(CC)CC)ccc1/C=C(/C#N)c1nc2ccc(C)cc2[nH]1`, 35.5 µM (active); that for `CCCCN(CC)CCCNC(=O)c1cc2cc3ccc(OC)cc3nc2o1`, 31.6 µM (active).
Regarding `CC(C)CN(Cc1c(O)ccc2c3c(c(=O)oc12)CCC3)CC(C)C`, the Potency was 31.6 µM (active).
Consider `CC1CCCN(CCCNC(=O)c2coc3nc4ccccc4nc23)C1` (configuration not stated), for which the Potency was 22.4 µM (active).
Turning to `CCCCc1cc(=O)oc2c(CN3CCCC3)c(O)ccc12`, the Potency was 31.6 µM (active).
The result for `Cc1ccc(N(C)S(=O)(=O)c2cccc(C(=O)Oc3ccc4c(C)cc(=O)oc4c3)c2)cc1` reads 31.6 µM (active); that for `CCOC(=O)c1sc(-c2ccc(OC)cc2)cc1NC(C)=O`, 28.2 µM (active).
The result for `CNc1nnc(-c2ccc(N(C)C)cc2)s1` reads 35.5 µM (active); that for `CCCn1nc(C(=O)Oc2ccc3c(C)cc(=O)oc3c2)c2ccccc2c1=O`, 35.5 µM (active).
Next, `CC(C)C(=O)Nc1c2c(nc3ccccc13)N(C)CC2`: 35.5 µM (active); `COC(=O)Cc1c(C)c2cc(Cl)c(OC(=O)c3ccco3)cc2oc1=O`: 28.2 µM (active); `CCCCCn1c(=NC(C)=O)c(C#N)cc2c(=O)n3ccccc3nc21`: 35.5 µM (active).
In the case of `CC(C)Cn1c(N)c(S(=O)(=O)c2cccs2)c2nc3ccccc3nc21`, the Potency was 25.1 µM (active).
The result for `CCCCCn1c(-c2ccco2)nc2nc3ccccc3nc21` reads 39.8 µM (active); that for `CCCNC(=O)c1c(N)n(-c2cccc(OC)c2)c2nc3ccccc3nc12`, 35.5 µM (active).
Next, `CC1=CN2C(=NC(=O)CC2(C)C(=O)N(CC(=O)NC2CCCC2)c2cc(C)cc(C)c2)C=C1` (configuration not stated): 39.8 µM (active); `COCCn1c(N)c(S(=O)(=O)c2cccs2)c2nc3ccccc3nc21`: 35.5 µM (active).
Next, `c1ccc(C[n+]2cccc3c4ccccc4ccc32)cc1`: 39.8 µM (active).
Consider `Cc1cc(=O)oc2cc(OCc3ccc(C(=O)N4CCN(c5ccccc5)CC4)cc3)ccc12`, for which the Potency was 39.8 µM (active).
The result for `COc1ccc(F)cc1CN1CCN(c2cc(C)nc3c4c(C)cc(C)nc4nn23)CC1` reads 35.5 µM (active); that for `CCCc1cc(=O)[nH]c(SCC(=O)c2cc(C)n(CCC)c2C)n1`, 39.8 µM (active).
`CCCn1c(=N)c(C(=O)NC2CCCC2)cc2c(=O)n3cccc(C)c3nc21`: the Potency was 28.2 µM (active).
Take `Cc1cc(=O)[nH]c2cc(O)ccc12`: the Potency is 35.5 µM (active).
Next, `CCOC(=O)c1cc2c(=O)n3ccccc3nc2n(CCCOC)c1=NC(=O)C(C)(C)C`: 35.5 µM (active); `O=S1(=O)CCN2C=C(Cl)C=C(Cl)C2=N1`: 35.5 µM (active).
Next, `N#Cc1c(N)n(CCNC(=O)c2cccs2)c2nc3ccccc3nc12`: 35.5 µM (active); `CN(C)c1oc(-c2cccs2)nc1C#N`: 39.8 µM (active); `CC1CN(C(=O)c2cc3c(=O)n4ccccc4nc3s2)CC(C)O1` (configuration not stated): 35.5 µM (active).
Next, `CCCCn1c2nc3ccccc3nc2c2c(=O)n(-c3ccccc3)cnc21`: 35.5 µM (active).
Turning to `COC(=O)C1=CN(CC2CCCO2)C=C(C(=O)OC)C1c1cc(OC)c(OC)c(OC)c1` (configuration not stated), the Potency was 35.5 µM (active).
The result for `C=CCn1c(N)c(S(=O)(=O)c2cccs2)c2nc3ccccc3nc21` reads 35.5 µM (active); that for `COc1cc2c(cc1OC)C(C)N(C(=O)c1cc3c(s1)-c1ccccc1OC3)CC2` (configuration not stated), 39.8 µM (active); that for `CC(=O)Oc1ccc2c(C)cc(=O)oc2c1`, 35.5 µM (active).
The result for `CCC(=O)Nc1c(S(=O)(=O)c2ccccc2)c2nc3ccccc3nc2n1Cc1ccccc1` reads 39.8 µM (active).
